Structures are written as SMILES. Inconclusive results are not listed. A number with no mark means an inactive call. Active and inactive are the calls of the source. The call rests on the fitted dose curve; in most records, active means well fitted curve in the direction sought with a large enough effect; inconclusive means small, poorly fitted or top-dose-only effect, or another doubt; inactive means no such curve, though single readings can be large; an effect the other way counts as inactive or inconclusive.

Assay [1] is described as follows: Quantitative High-Throughput drug screen in 47 multiple myeloma cell lines against the NCATS MIPE library collection: KMS12BM_JCRB cell viability assay (AID 1918971). Further: nearly all actives have a fitted effect of over 35% in size. Further: potency means the concentration at half of the fitted maximal effect. A digest of the protocol:
(§1)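 qHTS of the MIPE 4.0 collection: 500 myeloma cells/well, 48 h drug exposure at 37C in 5% CO2, then CellTiter-Glo for 5 min at room temperature before luminescence reading.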

The nature of assay [2]: Quantitative High-Throughput drug screen in 47 multiple myeloma cell lines against the NCATS MIPE library collection: KMS26_JCRB cell viability assay (AID 1918975). Further: nearly all actives have a fitted effect of over 45% in size. Further: potency means the concentration at half of the fitted maximal effect. The procedure, abridged:
as §1

A short description of assay [3]: Quantitative High-Throughput drug screen in 47 multiple myeloma cell lines against the NCATS MIPE library collection: MMM1_PLB cell viability assay (AID 1918976). Further: nearly all actives have a fitted effect of over 35% in size. Further: potency means the concentration at half of the fitted maximal effect. The procedure, abridged: (§2)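 500 cells/well; MIPE 4.0 drugs pin-transferred; 48 h, 37C, 5% CO2. CellTiter-Glo, 5 min RT, luminescence. Controls: DMSO 100%, media 0%.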
The nature of assay [4]: Quantitative High-Throughput drug screen in 47 multiple myeloma cell lines against the NCATS MIPE library collection: MOLP8_DSMZ cell viability assay (AID 1918977). Further: nearly all actives have a fitted effect of over 45% in size. A digest of the protocol: as §2
A short description of assay [5]: Quantitative High-Throughput drug screen in 47 multiple myeloma cell lines against the NCATS MIPE library collection: NCIH929_DSMZ cell viability assay (AID 1918978). Further: potency means the concentration at half of the fitted maximal effect; nearly all actives have a fitted effect of over 35% in size. The procedure, abridged: as §2
Assay [6] in a line: Quantitative High-Throughput drug screen in 47 multiple myeloma cell lines against the NCATS MIPE library collection: OCIMY1_PLB cell viability assay (AID 1918979). Further: nearly all actives have a fitted effect of over 35% in size. A digest of the protocol: as §2
The nature of assay [7]: Quantitative High-Throughput drug screen in 47 multiple myeloma cell lines against the NCATS MIPE library collection: MM1S_ATCC cell viability assay (AID 1918980). Further: potency means the concentration at half of the fitted maximal effect; nearly all actives have a fitted effect of over 45% in size. The procedure, abridged:
as §2

A short description of assay [8]: Quantitative High-Throughput drug screen in 47 multiple myeloma cell lines against the NCATS MIPE library collection: L363_DSMZ cell viability assay (AID 1918984). Further: nearly all actives have a fitted effect of over 40% in size. A digest of the protocol: as §2
Assay [9] in a line: Quantitative High-Throughput drug screen in 47 multiple myeloma cell lines against the NCATS MIPE library collection: OCIMY7_PLB cell viability assay (AID 1918987). Further: potency means the concentration at half of the fitted maximal effect; nearly all actives have a fitted effect of over 65% in size. The following applies: OCI-MY7 myeloma viability, CellTiter-Glo ATP, 48 h; viability (% of DMSO): at 45.8 µM (top of the series). A digest of the protocol:
as §2
In general terms: Cellular ATP, detected with luciferase, serves as a proxy for viable cell number.

A short description of assay [10]: Quantitative High-Throughput drug screen in 47 multiple myeloma cell lines against the NCATS MIPE library collection: OCIMY5_PLB cell viability assay (AID 1918988). Further: potency means the concentration at half of the fitted maximal effect; nearly all actives have a fitted effect of over 65% in size. The procedure, abridged:
as §2

Assay [11] in a line: Quantitative High-Throughput drug screen in 47 multiple myeloma cell lines against the NCATS MIPE library collection: OPM1_PLB cell viability assay (AID 1918989). Further: nearly all actives have a fitted effect of over 40% in size. Further: potency means the concentration at half of the fitted maximal effect. The procedure, abridged: as §2
Assay [12] is described as follows: Quantitative High-Throughput drug screen in 47 multiple myeloma cell lines against the NCATS MIPE library collection: U266_ATCC cell viability assay (AID 1919864). Further: nearly all actives have a fitted effect of over 35% in size. Further: potency means the concentration at half of the fitted maximal effect. The procedure, abridged: as §2
Assay [13] in a line: Quantitative High-Throughput drug screen in 47 multiple myeloma cell lines against the NCATS MIPE library collection: KMS28PE_JCRB cell viability assay (AID 1918983). Further: nearly all actives have a fitted effect of over 35% in size. Further: potency means the concentration at half of the fitted maximal effect. The procedure, abridged:
as §2

Assay [14] is described as follows: Quantitative High-Throughput drug screen in 47 multiple myeloma cell lines against the NCATS MIPE library collection: SKMM1_PLB cell viability assay (AID 1919863). Further: nearly all actives have a fitted effect of over 35% in size. Further: potency means the concentration at half of the fitted maximal effect. The conditions noted are these: SKMM1 myeloma viability, CellTiter-Glo ATP, 48 h; viability: stronger effect = lower value. The procedure, abridged:
as §2

The nature of assay [15]: Quantitative High-Throughput drug screen in 47 multiple myeloma cell lines against the NCATS MIPE library collection: KMS12PE_JCRB cell viability assay (AID 1918972). Further: nearly all actives have a fitted effect of over 30% in size. A digest of the protocol:
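CellTiter-Glo luminescence (ATP) after 48 h compound exposure, 37C/5% CO2; 500 cells/well; MIPE 4.0 approved/investigational drugs pinned in; DMSO = 100%, media only = 0% viability.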

Assay [16] is described as follows: Quantitative High-Throughput drug screen in 47 multiple myeloma cell lines against the NCATS MIPE library collection: KMS34_JCRB cell viability assay (AID 1918985). Further: nearly all actives have a fitted effect of over 40% in size. Further: potency means the concentration at half of the fitted maximal effect. A digest of the protocol:
as §2

Assay [17] in a line: Quantitative High-Throughput drug screen in 47 multiple myeloma cell lines against the NCATS MIPE library collection: KMS20_JCRB cell viability assay (AID 1918973). Further: potency means the concentration at half of the fitted maximal effect; nearly all actives have a fitted effect of over 45% in size. The procedure, abridged:
(§3)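 Steps: seed 500 cells per well; pin-transfer MIPE 4.0 library; incubate 48 h at 37C, 5% CO2, humidified; add CellTiter-Glo, 5 min room temperature; read luminescence.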

The nature of assay [18]: Quantitative High-Throughput drug screen in 47 multiple myeloma cell lines against the NCATS MIPE library collection: KMS21BM_JCRB cell viability assay (AID 1918974). Further: potency means the concentration at half of the fitted maximal effect. The conditions noted are these: ATP luminescence, 48 h; viability: at 45.8 µM (top of the series) unless noted. The procedure, abridged: as §3
The nature of assay [19]: Quantitative High-Throughput drug screen in 47 multiple myeloma cell lines against the NCATS MIPE library collection: LP1_DSMZ cell viability assay (AID 1918982). Further: nearly all actives have a fitted effect of over 35% in size. Further: potency means the concentration at half of the fitted maximal effect. A digest of the protocol: as §2
Assay [20] in a line: Quantitative High-Throughput drug screen in 47 multiple myeloma cell lines against the NCATS MIPE library collection: MM1R_ATCC cell viability assay (AID 1918981). Further: nearly all actives have a fitted effect of over 35% in size. A digest of the protocol:
as §2

As to `C[C@]12CC[C@@H]3c4ccc(O)cc4C[C@@H](CCCCCCCCCS(=O)CCCC(F)(F)C(F)(F)F)[C@H]3[C@H]1CC[C@H]2O` (stereo partly specified), the Potency is 16.6 µM (active) in assay [1]; 18.7 µM (active) in [3]; 0.0187 µM (active) in [5]; 2.96 µM (active) in [7]; 5.9 µM (active) in assay [9]; 10.5 µM (active) in [10]. The Potency result in assay [2], in [4], in [6], in assay [8], in assay [11] and in assay [12] was “inactive” each time.

One may read the viability as a read-out of living cells in per cent, often relative to untreated cells. As to `Cn1cc(C=C2C(=O)Nc3cccnc32)c2ccccc21`, the Potency entry in assay [1], in [2], in assay [6] and in [13] was “inactive” each time. Further, in [11], the Potency is 18.7 µM (active). Besides, the viability in assay [14] was 130%.

Take `CC(C)OC(=O)CCCC=CC[C@@H]1[C@H](C=C[C@@H](O)COc2cccc(C(F)(F)F)c2)[C@H](O)C[C@@H]1O`: the Potency entry in assay [15] was “inactive”. For the same molecule, the Potency in assay [3] was 14.8 µM (active); in assay [5], 18.7 µM (active); in assay [13], 20.9 µM (active); in assay [16] it was 13.2 µM (active); in assay [10], 16.6 µM (active); in assay [11], 18.7 µM (active). Also, the Potency in assay [14] and in assay [12] was 20.9 µM (active) throughout.

Turning to `O=C1NC(=O)C(=Cc2ccc3c(c2)OC(F)(F)O3)S1`, the Potency is 13.2 µM (active) in [17]; 3.32 µM (active) in assay [18]; 18.7 µM (active) in [2]; 10.5 µM (active) in assay [3]; 20.9 µM (active) in assay [7]; 18.7 µM (active) in [19]. The Potency in assay [11] is 7.43 µM (active). The Potency entry in assay [6], in assay [13] and in assay [12] was “inactive” each time.

On to `COc1ccc2cc(-c3nc(-c4ccc(S(C)=O)cc4)[nH]c3-c3ccncc3)ccc2c1` (stereo unspecified), for which the Potency in assay [17] is 7.43 µM (active); in assay [10], 14.8 µM (active); in [11], 20.9 µM (active). The Potency result in assay [6] and in assay [13] was “inactive” throughout. Moreover, the viability in assay [14] is 106%.

Take `C[C@@H]1CCN(C(=O)CC#N)C[C@H]1N(C)c1ncnc2[nH]ccc12`: the Potency entry in assay [15], in assay [3], in [6], in [20], in [19] and in assay [13] was “inactive” each time. For the same molecule, the Potency result in assay [11] is “inactive”. Also, the Potency in [7] is 2.64 µM (active); in assay [10], 13.2 µM (active).

In the case of `CC(C(=O)O)c1ccc(-c2ccccc2)c(F)c1` (stereo unspecified), the Potency in assay [17] is 4.69 µM (active); in assay [3] it was 1.87 µM (active); in assay [5], 16.6 µM (active); in assay [7], 26.4 µM (active); in assay [9], 14.8 µM (active); in [12], 20.9 µM (active). Besides, the Potency result in [4], in assay [6], in assay [20], in assay [19], in [13] and in assay [16] was “inactive” each time. Besides, the Potency entry in assay [11] was “inactive”. The viability in [14] was 102%.

Values taken from PubChem BioAssay (NCATS).
